In PubChem BioAssay AID588342 (National Center for Advancing Translational Sciences (NCATS), 2011):
Among all 360,000 compounds or so, about 25,000 (6.9%) were called active. About 9% were inconclusive and are not listed. Only a selection was taken, and actives are over-represented in it overall. Unmarked numbers belong to inactive results. The call rests on the fitted dose curve; in most records, active means well fitted inhibition curve with a large enough effect; inconclusive means small, poorly fitted or top-dose-only effect; inactive means flat fitted curve, though single readings scatter.

Target: Luciferin 4-monooxygenase (Photinus pyralis) (UniProt P08659)
Test: qHTS profiling assay for firefly luciferase inhibitor/activator using purifed enzyme and Km concentrations of substrates (counterscreen for miR-21 project); further: nearly all actives have a fitted effect of over 55% in size;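 on activity change, negative = inhibition: plate controls were vehicle for no effect and reference inhibitor for full effect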
Conditions: purified FLuc, luminescence inhibition; series mostly up to 57.5 µM; activity change, negative = inhibition: at the top concentration
Summary of the method: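 Biochemical qHTS of compounds, final roughly 60 µM downward over six points, against 10 nM purified firefly luciferase using Km concentrations of substrates (10 uM D-luciferin, 10 uM ATP) in Tris acetate pH 7.5 buffer; luminescence output.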
Potency means the concentration at half of the fitted maximal effect.

Luciferin 4-monooxygenase (Photinus pyralis), sequence (P08659 whole entry, looked up): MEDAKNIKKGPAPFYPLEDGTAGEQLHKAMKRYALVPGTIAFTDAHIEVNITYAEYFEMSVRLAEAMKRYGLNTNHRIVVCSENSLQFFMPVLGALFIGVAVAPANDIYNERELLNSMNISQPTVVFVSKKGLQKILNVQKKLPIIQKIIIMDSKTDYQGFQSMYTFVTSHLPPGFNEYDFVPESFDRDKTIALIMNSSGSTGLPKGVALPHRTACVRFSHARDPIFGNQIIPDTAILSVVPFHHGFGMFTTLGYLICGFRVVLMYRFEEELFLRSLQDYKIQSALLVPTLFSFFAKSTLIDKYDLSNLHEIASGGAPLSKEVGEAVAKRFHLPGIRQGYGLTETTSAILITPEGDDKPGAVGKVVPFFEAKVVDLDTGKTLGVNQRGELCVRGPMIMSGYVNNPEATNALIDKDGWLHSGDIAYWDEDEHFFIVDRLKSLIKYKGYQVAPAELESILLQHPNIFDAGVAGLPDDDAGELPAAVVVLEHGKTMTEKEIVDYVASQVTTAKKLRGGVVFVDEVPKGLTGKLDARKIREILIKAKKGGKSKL

Row | SMILES | activity change, negative = inhibition [%] | Potency
1 | COc1ccc(COC(=O)c2n[nH]c3ccccc23)cc1F |  | 19 µM (active)
2 | COc1ccc(NC(=O)CSC2=Nc3ccccc3C3=NC(CC(=O)NCc4ccccc4OC)C(=O)N23)cc1Cl (centres undefined) | 4.79 | 
3 | CN(Cc1ccccc1)C(=O)c1cn(C)c2ccc(S(=O)(=O)N(C)C3CCCCC3)cc2c1=O | -2.07 | 
4 | CCn1c(SCC(=O)Nc2ccc(S(=O)(=O)Nc3onc(C)c3C)cc2)nnc1-c1ccccc1 | 2.13 | 
5 | Cc1oc2ncnc(N3CCCCC3)c2c1C(=O)N1CCN(c2cccc(Cl)c2)CC1 | -3.14 | 
6 | CCOc1ccc(-c2ccc(SCC(=O)N3CCOCC3)nn2)cc1 |  | 3.38 µM (active)
7 | Cc1ccc(/C=N/NC(=O)Cn2nc(C)c(Br)c2C)o1 | 3.49 | 
8 | CCOC(=O)C1CCCN(C(=O)Cn2ncc3c(C)n(Cc4ccc(F)cc4)c(C)c3c2=O)C1 (centres undefined) | -11.5 | 
9 | O=C(COc1ccc(/C=N/NC(=O)c2ccc(O)cc2)cc1)Nc1ccc([N+](=O)[O-])cc1 | -11.2 | 
10 | Cc1ccc(-n2c(=O)c3cccnc3n2CC(=O)NCc2ccc(F)cc2)cc1C | -12.7 | 
11 | O=C(Cc1cc(=O)[nH][nH]1)N/N=C/c1ccccc1[N+](=O)[O-] | 2.61 | 
12 | Cc1ccc(C)c(N2CCN(C(=O)CCc3c(C)nc4c(c3C)c(=O)n(C)c(=O)n4C)CC2)c1 | 2.81 | 
13 | Clc1ccc2nc(CSc3ccccc3)cn2c1 |  | 0.849 µM (active)
14 | CC1=CC2=NC(=O)/C(=C/c3coc4ccccc4c3=O)C(=N)N2O1 | -16.2 | 
15 | CCOC(=O)c1ccc(NC(=O)CCS(=O)(=O)c2ccc(C)cc2)cc1 | -0.943 | 
16 | O=c1[nH]nc(CSCc2ccccc2Cl)[nH]1 | 2.07 | 
17 | Cc1c(C(=O)NCc2ccccc2Br)oc2ccc3c(c12)C(=O)CC(C)(C)O3 |  | 1.69 µM (active)
18 | O=C(Cn1nc(Cc2cccnc2)c2ccccc2c1=O)N1CCN(c2ccccc2F)CC1 | -2.35 | 
19 | COc1cc(N=Cc2c(O)c3ccccc3oc2=O)c(OC)cc1Cl | 0.283 | 
20 | CSCC[C@H](NC(=O)OC(C)(C)C)C(=O)N/N=C/c1cc2ccc(C)cc2nc1Cl | 1.83 | 
21 | Cc1c(-c2nsc(NC(=O)c3cccc(Cl)c3)n2)nnn1-c1ccccc1C(F)(F)F |  | 12 µM (active)
22 | CC(=O)c1ccc(N2CCN(CC(=O)Nc3ccccc3N3CCOCC3)CC2)cc1 | -9.52 | 
23 | CCOC(=O)c1[nH]c(C)c(C(=O)OCC(=O)N2c3ccccc3CC2C)c1C (centres undefined) | -1.78 | 
24 | O=C(OCc1ccc(Br)cc1)c1cccc(-c2nnc(-c3ccccc3)o2)c1 | -4.27 | 
25 | Nc1ncc(-c2cc3ccccc3oc2=O)s1 |  | 6.01 µM (active)
26 | COc1cccc(C(=O)Nc2ccc(N3CCN(C(=O)c4ccco4)CC3)cc2)c1 | -3 | 

Row | SMILES | activity change, negative = inhibition [%] | Potency
27 | CCn1c(SCC(=O)Nc2nc3ccc(OC)cc3s2)nnc1-c1ccoc1C |  | 10.7 µM (active)
28 | Cn1cc(S(=O)(=O)N2CCCCCC2)cc1C(=O)N1CCN(c2ccc(F)cc2)CC1 | -14.1 | 
29 | O=C(CNS(=O)(=O)c1ccc2c(c1)OCCCO2)N1CCN(c2ccc(F)cc2)CC1 | 6.66 | 
30 | COc1ccccc1OCc1nc2ccccc2s1 |  | 0.601 µM (active)
31 | CCOc1ccc(C(=O)CCN2CCOCC2)cc1 | 1.6 | 
32 | CCCCCn1c(CCCNC(=O)c2ccccc2OC)nc2ccccc21 | 4.7 | 
33 | Brc1ccc(C2CC(c3ccccc3)=Nc3ccccc3N2)cc1 (centres undefined) |  | 26.9 µM (active)
34 | COc1ccc(-c2nc3scc(CCNS(=O)(=O)c4cc(F)ccc4OC)n3n2)cc1OC | -15.7 | 
35 | COc1ccc(C(=O)Cn2nnc(-c3ccc(N4CCOCC4)cc3)n2)cc1OC |  | 8.49 µM (active)
36 | Cc1ccc(C)c(N2CCN(C(=O)CCc3nc4ccccc4[nH]3)CC2)c1 | 0.47 | 
37 | O=C(NCc1ccncc1)C1CCN(C(=O)c2cccc(Cl)c2)CC1 | 2.73 | 
38 | CCOC(=O)CCNC(=O)N1CCCC(C(=O)c2ccccc2SC)C1 (centres undefined) | -2.33 | 
39 | O=C(N/N=C/c1c[nH]c2ccccc12)c1ccccc1O |  | 6.01 µM (active)
40 | CCCn1nc(C(=O)N2CCCc3ccccc32)c2ccccc2c1=O | -8.62 | 
41 | COc1ccc(OC)c(-n2nnc3c(sc4nc(C)c(Br)c(C)c43)c2=O)c1 | -16.1 | 
42 | COc1cccc(CNC(=O)CCc2nc(-c3ccc(C)cc3)no2)c1 | 1.48 | 
43 | CC(=O)Nc1cccc(C(=O)OCN2C(=O)c3ccccc3C2=O)c1 | -1.02 | 
44 | Cc1cc(/C=C2/SC(=O)N(CC(=O)OC(C)C)C2=O)c(C)n1C |  | 15.1 µM (active)
45 | COc1ccc(C)cc1-n1c(-c2ccc(C)cc2)cc2c1CC(C)(C)CC2=O | 5.93 | 
46 | Cc1cc(NC(=O)C2CCC(CNS(=O)(=O)c3ccc(Br)s3)CC2)ccc1Br (centres undefined) | -17.6 | 
47 | CCN(CC)CCNC(=O)CN1N=C(c2ccc(OC)cc2)CCC1=O | 3.09 | 
48 | Cc1cccc(N(C(=O)c2ccc(CN3CCOCC3)o2)C(C(=O)NC2CCCCC2)c2ccc(F)cc2)c1 (centres undefined) | 0.757 | 
49 | CCOc1ccc(C(=O)NCC(=O)N2CCCCCCC2)cc1OCC | 0.971 | 
50 | O=C(Nc1ccc(Br)c2cccnc12)c1ccc(Cn2cc([N+](=O)[O-])cn2)o1 | 1.86 | 
51 | O=C(/C=C/c1cccs1)NCc1cccnc1 | -0.859 | 
52 | Cc1ccc2cccc(NC(=O)C(C)Oc3ccc(C)c(C)c3)c2n1 (centres undefined) | -7.04 | 

Row | SMILES | activity change, negative = inhibition [%] | Potency
53 | COc1ccc(Cl)cc1NC(=O)CSc1nc(=O)[nH]c2c1CCCC2 | -11.4 | 
54 | O=C(O)c1ccccc1N=N/C(=N/Nc1cc(S(=O)(=O)O)ccc1O)c1ccccc1 |  | 16.9 µM (active)
55 | Cc1ccc2c(=O)c(C(=O)c3cccc(Cl)c3)cn(CC(=O)NCc3ccccc3)c2n1 | -1.16 | 
56 | CC(C)CCN1CCC(C)(NC(=O)c2ccccc2)C1=O (centres undefined) | 0.614 | 
57 | CCC(=O)c1cc2c(cc1NC(=O)c1cccs1)OCCO2 | -16.3 | 
58 | O=C(CSc1cccc[n+]1[O-])c1ccc(Cl)cc1 | -5.96 | 
59 | CCN(CCCNC(=O)c1c(C)oc2ncn(CC(C)C)c(=O)c12)Cc1ccccc1 | -0.305 | 
60 | O=C(NC(=O)c1ccccc1)Nc1ccccc1O |  | 1.9 µM (active)
61 | O=C(Nc1ccncc1)c1ccc([N+](=O)[O-])cc1Cl | -8.87 | 
62 | S=C(NCCc1ccccc1)N1CCCCC1 |  | 16.9 µM (active)
63 | Cc1ccc(NC(=O)C(=O)NCC(c2cccnc2)N2CCOCC2)cc1 (centres undefined) | -1.67 | 
64 | COc1ccc(OC)c(CNC(=O)CN2C(=O)CCn3nc(-c4cn(C)c5ccccc45)cc32)c1 | 0.0113 | 
65 | O=C(NCC(=O)N1CCN(c2ccccc2O)CC1)c1ccc2ccccc2c1 | -17.3 | 
66 | CCN(CC)S(=O)(=O)c1ccc(N2CCOCC2)c(NC(=O)C2COc3ccccc3O2)c1 (centres undefined) | -2.19 | 
67 | CCOc1ccccc1C1CC(c2cccc(NS(C)(=O)=O)c2)=NN1C(=O)c1ccccc1 (centres undefined) | -1.5 | 
68 | CC(C)CCC(C)NC(=O)c1ccc2nccnc2c1 (centres undefined) | -15 | 
69 | Cc1cc(C)cc(NC(=O)Cn2c(=O)c3ccccc3n3nncc23)c1 | 2.23 | 
70 | O=C(Nc1ccccc1Cl)N1CCC(CN2CCCC2)CC1 | -1.17 | 
71 | COc1ccccc1CNC(=O)COC(=O)CNS(=O)(=O)c1ccc(NC(C)=O)cc1 | -0.864 | 
72 | COc1ccc(C(=O)CSc2nnc(NC(=O)C3CC(=O)N(c4cccc(OC)c4)C3)s2)cc1 (centres undefined) | 4.63 | 
73 | CCN(CC)CCNc1ncnc2c1cnn2-c1cc(Cl)ccc1C | -3.56 | 
74 | Cc1cc(Cl)ccc1OCCCC(=O)NCc1ccncc1 | -4.06 | 
75 | Cc1nc(Nc2ccccc2F)c2nnn(Cc3ccccc3Cl)c2n1 | -4.09 | 
76 | Oc1ccc2ccccc2c1C=Nc1ccccc1 |  | 16.9 µM (active)
77 | CC(=O)NC(CC(=O)Nc1nc(-c2ccccc2)c(C(C)=O)s1)c1ccccc1 (centres undefined) | 3.71 | 
78 | O=C(CN1CCN(S(=O)(=O)c2cccc(Cl)c2)CC1)N1CCCCC1 | 6.07 | 

Row | SMILES | activity change, negative = inhibition [%] | Potency
79 | CCn1c(SCC(=O)NCC2CCCO2)nc2ccccc21 (centres undefined) | 2.93 | 
80 | Fc1ccc(/C=N/Nc2nc(-c3cccnc3)nc3ccccc23)cc1 |  | 2.13 µM (active)
81 | Cc1ccc(CSc2nc(-c3ccccc3)c(C#N)c(=O)[nH]2)cc1 | -1.34 | 
82 | Cn1c(=O)c(C(=O)Nc2ncccn2)c(O)c2ccccc21 |  | 21.3 µM (active)
83 | CCc1cccc(CC)c1NC(=O)COc1ccccc1C(=O)c1cc(C#N)c(=O)n(C2CCCCC2)c1 | 0.626 | 
84 | Cc1nn(Cc2ccc(Cl)cc2)c(Cl)c1/C=N/NC(=O)CNc1ccccc1F | 0.928 | 
85 | Cc1nn(-c2ccc(F)cc2)c(-n2cccc2)c1C(=O)N1CCN(c2ccccc2)CC1 | 4.26 | 
86 | O=C1NNC(c2ccccc2)=N/C1=C\c1ccc(Cl)cc1 | -1.28 | 
87 | Cc1ccc(CN(C(=O)COc2ccc(Cl)cc2C)C2CCS(=O)(=O)C2)o1 (centres undefined) | 4.67 | 
88 | O=C(Nc1ccc2oc(-c3ccc4ccccc4c3)nc2c1)c1cccs1 |  | 5.36 µM (active)
89 | CCc1ccccc1NC(=O)CSc1nc(C)c(C(=O)Nc2ccccc2)c(-c2ccc(Cl)cc2)c1C#N | -0.825 | 
90 | Cc1ccc2cccc(NC(=O)c3cccc4ccccc34)c2n1 | -2.45 | 
91 | CCn1nc(C(=O)Nc2ccc(N3CCOCC3)cc2)c2ccccc2c1=O | -3.82 | 
92 | Cc1cc(C)c(S(=O)(=O)N2CCC(C(=O)OCc3c(C)noc3C)CC2)c(C)c1 | 1.69 | 
93 | C[C@H](NC(=O)NCCc1ccccc1)C(=O)O | -5.46 | 
94 | CCS(=O)(=O)C1=NSC2=NC(=O)/C(=C\c3ccc(OS(=O)(=O)c4ccccc4)cc3)C(=N)N21 | -9.36 | 
95 | CCOC(=O)c1ccc(NC(=O)Cn2c(=O)n(-c3ccc(C)cc3)c(=O)c3c2cnn3C)cc1 | 3.7 | 
96 | Cc1oc2ccc(O)c(CN3CCOCC3)c2c1C(=O)Nc1cccc(Cl)c1C | -1.52 | 
97 | Cn1c(=O)[nH]c(=O)c2c1[nH]c(=S)n2Cc1ccccc1 | -1.53 | 
98 | Cc1ccc(C)c(NC(=O)NNC(=O)c2ccc3ccccc3c2O)c1 | -22.4 | 
99 | Cc1nc(NC2=NC(C(=O)Nc3ccc(Cl)cc3)CC(=O)N2)nc2ccccc12 (centres undefined) | 0.404 | 
100 | CC(CO)NCC12CC3CC(CC(C3)C1)C2 (centres undefined) | 0.574 | 
101 | CCC(=O)N1CCc2cc(S(=O)(=O)NC(C(=O)Nc3ccc(C(C)=O)cc3)C(C)C)ccc21 (centres undefined) | 3.87 | 
102 | Cc1cc(C(=O)N/N=C/c2ccc(O)c([N+](=O)[O-])c2)c(C)n1-c1ccc(F)cc1 |  | 2.39 µM (active)
103 | Cc1cc(N2CCN(c3cccc(C(F)(F)F)c3)CC2)n2nc(-c3ccccc3)nc2n1 | -0.73 | 
104 | CCc1c(-c2ccccc2)nc(N)c(C#N)c1-c1cccs1 | -1.39 | 
